Test results taken from PubChem BioAssay AID602261 (Sanford-Burnham Center for Chemical Genomics, 2012).
Screen size: about 360,000 compounds; about 2,400 (0.67%) were called active.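 Rule for the calls: active = compounds whose normalised, plate-corrected inhibition of enzyme fluorescence in the single-dose primary screen is 50% or more; inactive = the rest.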 This excerpt belongs to a sample that is enriched for actives.

These molecules were tested against Fatty acid synthase (Homo sapiens) (UniProt P49327) (assay: inhibition of human FAS-TE enzyme activity – biochemical, fluorescence intensity, uHTS, primary screen (AID 602261;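 note: 0% = DMSO with enzyme and 100% = substrate without enzyme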)). Settings: recombinant FAS-TE, OMFH fluorogenic substrate, fluorescence endpoint; at 15 µM; stronger effect = higher value.
Fatty acid synthase (Homo sapiens), sequence (P49327 whole entry, looked up): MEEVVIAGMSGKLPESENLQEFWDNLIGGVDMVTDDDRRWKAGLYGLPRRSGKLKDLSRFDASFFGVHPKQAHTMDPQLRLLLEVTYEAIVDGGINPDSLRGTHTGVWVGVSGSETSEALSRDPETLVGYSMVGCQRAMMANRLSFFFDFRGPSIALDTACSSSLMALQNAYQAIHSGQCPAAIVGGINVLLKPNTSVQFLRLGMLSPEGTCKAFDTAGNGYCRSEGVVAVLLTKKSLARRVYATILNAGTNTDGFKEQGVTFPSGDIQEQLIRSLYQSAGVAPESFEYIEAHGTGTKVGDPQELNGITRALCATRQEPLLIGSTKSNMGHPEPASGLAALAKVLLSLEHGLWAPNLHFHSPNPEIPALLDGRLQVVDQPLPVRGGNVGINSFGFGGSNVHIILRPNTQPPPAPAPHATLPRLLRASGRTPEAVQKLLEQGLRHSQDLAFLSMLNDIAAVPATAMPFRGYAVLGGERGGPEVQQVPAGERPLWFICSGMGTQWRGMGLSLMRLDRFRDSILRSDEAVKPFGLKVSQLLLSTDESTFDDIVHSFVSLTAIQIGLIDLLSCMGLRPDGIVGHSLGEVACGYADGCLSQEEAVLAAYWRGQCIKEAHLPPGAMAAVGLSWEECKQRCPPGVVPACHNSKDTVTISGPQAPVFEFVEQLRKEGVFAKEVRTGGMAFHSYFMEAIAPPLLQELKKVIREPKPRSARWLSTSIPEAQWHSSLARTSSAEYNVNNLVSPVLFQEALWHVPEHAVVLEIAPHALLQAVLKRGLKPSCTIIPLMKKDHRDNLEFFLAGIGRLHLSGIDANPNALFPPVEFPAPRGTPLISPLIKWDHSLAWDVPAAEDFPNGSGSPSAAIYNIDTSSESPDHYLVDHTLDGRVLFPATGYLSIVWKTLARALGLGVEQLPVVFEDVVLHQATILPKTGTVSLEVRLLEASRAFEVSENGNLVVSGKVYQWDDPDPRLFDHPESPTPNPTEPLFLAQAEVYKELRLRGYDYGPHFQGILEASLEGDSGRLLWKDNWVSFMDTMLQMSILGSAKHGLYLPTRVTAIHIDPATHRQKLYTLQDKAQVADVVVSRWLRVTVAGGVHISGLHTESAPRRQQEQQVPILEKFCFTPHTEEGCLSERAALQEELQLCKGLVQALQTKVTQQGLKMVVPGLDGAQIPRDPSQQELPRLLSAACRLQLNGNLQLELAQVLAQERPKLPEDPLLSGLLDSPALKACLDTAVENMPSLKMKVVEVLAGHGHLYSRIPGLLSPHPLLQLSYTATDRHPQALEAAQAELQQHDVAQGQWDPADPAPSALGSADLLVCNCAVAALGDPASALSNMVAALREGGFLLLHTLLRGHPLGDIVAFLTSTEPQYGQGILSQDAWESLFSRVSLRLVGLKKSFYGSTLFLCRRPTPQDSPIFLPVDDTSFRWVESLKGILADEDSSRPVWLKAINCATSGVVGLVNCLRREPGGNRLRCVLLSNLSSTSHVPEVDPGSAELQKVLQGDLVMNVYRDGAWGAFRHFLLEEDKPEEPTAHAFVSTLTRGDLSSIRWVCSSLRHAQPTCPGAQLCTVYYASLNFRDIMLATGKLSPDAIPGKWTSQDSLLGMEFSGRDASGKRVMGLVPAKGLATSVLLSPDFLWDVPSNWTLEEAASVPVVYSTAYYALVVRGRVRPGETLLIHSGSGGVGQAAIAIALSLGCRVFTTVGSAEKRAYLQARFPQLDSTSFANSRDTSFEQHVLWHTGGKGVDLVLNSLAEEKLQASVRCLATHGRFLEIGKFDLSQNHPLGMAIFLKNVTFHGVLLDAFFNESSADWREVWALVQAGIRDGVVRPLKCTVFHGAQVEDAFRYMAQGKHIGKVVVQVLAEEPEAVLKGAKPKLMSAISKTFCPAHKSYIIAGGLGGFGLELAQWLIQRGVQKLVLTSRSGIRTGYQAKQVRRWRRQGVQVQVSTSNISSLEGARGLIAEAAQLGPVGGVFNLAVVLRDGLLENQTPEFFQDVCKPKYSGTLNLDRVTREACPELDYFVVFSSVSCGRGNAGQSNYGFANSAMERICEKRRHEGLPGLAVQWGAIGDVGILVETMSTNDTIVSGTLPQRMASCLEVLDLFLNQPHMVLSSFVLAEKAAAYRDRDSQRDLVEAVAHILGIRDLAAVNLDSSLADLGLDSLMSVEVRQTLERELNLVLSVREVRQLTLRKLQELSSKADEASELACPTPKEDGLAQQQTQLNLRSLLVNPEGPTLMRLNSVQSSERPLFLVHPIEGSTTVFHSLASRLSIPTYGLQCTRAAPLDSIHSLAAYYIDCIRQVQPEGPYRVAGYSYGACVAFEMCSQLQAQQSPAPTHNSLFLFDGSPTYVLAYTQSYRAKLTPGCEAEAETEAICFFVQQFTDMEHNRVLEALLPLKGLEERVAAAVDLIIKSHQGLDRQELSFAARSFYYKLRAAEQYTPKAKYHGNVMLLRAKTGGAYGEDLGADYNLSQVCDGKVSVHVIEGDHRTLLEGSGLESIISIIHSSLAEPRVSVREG
For `CC(C)Oc1ccc(CCc2n[nH]c(=S)n2Cc2ccccc2)cc1`, the inhibition was 19.3% (inactive). In the case of `COc1ccccc1-c1nc(C(F)(F)F)c(OC)o1`, the inhibition was -1.4% (inactive). With `O=C(CP(=O)(c1ccccc1)c1ccccc1)N1CCOCC1` the inhibition was -3.5% (inactive). For `Cc1ccc(C(=O)N/C(=C\c2cn(C)c3ccccc23)C(=O)N2CCN(C)CC2)cc1`, the inhibition was -5% (inactive). With `O=c1c2ccccc2cnn1Cc1n[nH]c(=S)n1-c1ccccc1F` the inhibition was -4.3% (inactive). In the case of `CC1(c2ccc(Cl)cc2)NC(=O)N(CC(=O)c2ccc3c(c2)OCO3)C1=O` (centres undefined), the inhibition was 11.3% (inactive). In the case of `N#CCCN(C(=O)COC(=O)C1CCN(c2ccc(C(F)(F)F)cn2)CC1)c1ccc(F)cc1`, the inhibition was 18.7% (inactive). With `O=C(c1cccc(Cl)c1)N1CCN(Cc2ccccc2)CC1` the inhibition was -4.7% (inactive). `COc1ccc([N+](=O)[O-])cc1NCC(=O)c1ccc(C)cc1` was tested, and the inhibition was 11.8% (inactive). In the case of `CC12C(=O)N(c3ccccc3)C(=O)C1C(c1ccccc1)N1CCCN12` (centres undefined), the inhibition was -2.7% (inactive). In the case of `Cc1nnc(SCc2ccc(C(=O)c3ccc(Cl)cc3)o2)n1-c1ccccc1`, the inhibition was 2.7% (inactive). In the case of `CC[C@@]12C(=O)N(c3ccccc3)C(=O)N1[C@H](c1ccc(Br)cc1)[C@@H]1C(=O)N(C(C)(C)C)C(=O)[C@@H]12`, the inhibition was 13.2% (inactive). In the case of `CC(c1ccco1)N(C(=O)COc1ccccc1[N+](=O)[O-])c1ccccn1` (centres undefined), the inhibition was 6.4% (inactive). `Cc1ccc(S(=O)(=O)N2CCN(C(=O)c3ccccc3-c3nc4ccccc4s3)CC2)c(C)c1` was tested, and the inhibition was 15.3% (inactive). For `CCOC(=O)C1=C(N)N(c2ccc(C)cc2)C2=C(C(=O)CCC2)C1c1cccs1` (centres undefined), the inhibition was 20.7% (inactive). In the case of `COC(=O)CN(c1cccc(C(C)=O)c1)S(C)(=O)=O`, the inhibition was -7% (inactive). `COc1ccc2[nH]c3c(c2c1)CCN1C(=O)C(CC(=O)NCCCN(C)C)C[C@H](C(=O)N2CCOCC2)[C@@]31CCC1CCCC1` (some centres undefined) was tested, and the inhibition was 43.3% (inactive). `CCCCN(CC(=O)Nc1cccc(S(=O)(=O)N2CCCC2)c1)Cc1nc2ccccc2c(=O)[nH]1` was tested, and the inhibition was 8.2% (inactive). In the case of `O=[N+]([O-])c1c(NCCO)cc(Sc2nc3ccccc3s2)c2nonc12`, the inhibition was 83.1% (active). In the case of `CCCCCCSc1ccc([C@@H]2[C@@H]3C(=O)N(CC)C(=O)[C@@H]3[C@]3(C(=O)OC)CCCCN23)cc1OC`, the inhibition was 23.1% (inactive). For `CC1CN(C(=O)c2cc(COc3c(F)cccc3F)on2)CCN1C` (centres undefined), the inhibition was -5.4% (inactive). `O=C(Nc1cccc(S(=O)(=O)N2CCOCC2)c1)C12CC3CC(CC(C3)C1)C2` was tested, and the inhibition was 9.3% (inactive). In the case of `CCOC1=C2[C@H]([C@H]3C(=O)N(c4ccccc4)C(=O)[C@H]3C1)[C@@H](c1ccccc1)N(S(=O)(=O)c1ccc(C)cc1)[C@H]2c1ccccc1`, the inhibition was 69.2% (active). `Cc1ccc(S(=O)(=O)c2nnn3c2nc(N2CCN(c4ccccn4)CC2)c2ccccc23)cc1` was tested, and the inhibition was 65.9% (active). `Cc1ccc2c(c1)-c1c(ssc1=S)C(C)(C)N2C(=O)CN1C(=O)c2ccccc2C1=O` was tested, and the inhibition was 52.2% (active). `O=C(/C=C/c1ccc([N+](=O)[O-])cc1)NCCSCc1ccco1` was tested, and the inhibition was 9.8% (inactive). `O=C(Nc1nnc(SCc2c(Cl)cccc2Cl)s1)C1CCCO1` (centres undefined) was tested, and the inhibition was 0.2% (inactive). `Oc1ccccc1C1=NN(c2ccccc2)C(c2ccccc2)C1` (centres undefined) was tested, and the inhibition was 25.2% (inactive). For `O=C1[C@H]2[C@@H](c3ccc(F)cc3)N3C(=O)N(c4ccc(C(F)(F)F)cc4)C(=O)[C@@]3(Cc3ccccc3)[C@H]2C(=O)N1C1CCCCC1`, the inhibition was 91.3% (active). For `Nc1c(C(=O)O)cnn1-c1ccccc1`, the inhibition was -1.5% (inactive). `CSCCC(NC(=O)COc1ccccc1)C(=O)OCc1ccc(Cl)cc1` (centres undefined) was tested, and the inhibition was 24.4% (inactive). For `Cc1cccc([C@@H]2[C@@H]3C(=O)N(Cc4ccccc4)C(=O)[C@@H]3[C@]3(C)C(=O)N(c4ccc(Br)cc4)C(=O)N23)c1`, the inhibition was 39.4% (inactive). For `COc1ccc(C(c2nnnn2Cc2cccs2)N2CCN(c3ccccc3)CC2)cc1OC` (centres undefined), the inhibition was 14.2% (inactive). `C/C(=N\NC(=O)c1cccnc1)c1ccc(-n2ccnc2)cc1` was tested, and the inhibition was -10.3% (inactive). `O=C(Nc1cccc(C(F)(F)F)c1)c1ccc(N2CCNCC2)c([N+](=O)[O-])c1` was tested, and the inhibition was -5% (inactive). `CC(C)Oc1ccc(Cc2n[nH]c(=S)n2Cc2ccccc2)cc1Cl` was tested, and the inhibition was 57% (active). With `COc1ccc(NC(=O)CCn2ccnc2)c(OC)c1` the inhibition was -2.6% (inactive). `O=[N+]([O-])c1cc([N+](=O)[O-])c(Oc2cc(F)cc(F)c2F)cc1NN1CCCCC1` was tested, and the inhibition was 11.3% (inactive). With `O=C(Nc1ccc(OC(F)(F)F)cc1)c1ccc2c(c1)no[n+]2[O-]` the inhibition was 50.7% (active). For `CCOC(=O)c1ccc(COC(=O)CCc2nc(-c3ccccc3)c(-c3ccccc3)o2)cc1`, the inhibition was 26.3% (inactive). `Cc1ccccc1CN(c1ccc(C(=O)NCC2CCCO2)cc1)S(C)(=O)=O` (centres undefined) was tested, and the inhibition was -11.4% (inactive). With `Cc1c(C(=O)NC(C)C2CC3CCC2C3)cccc1[N+](=O)[O-]` (centres undefined) the inhibition was 11.2% (inactive). For `S=c1[nH]c2ccccc2c2ccccc12`, the inhibition was -0.9% (inactive). In the case of `COCCN1C2=C(COC(C)(C)C2)C(=S)NC1c1ccccc1` (centres undefined), the inhibition was -8.2% (inactive). For `CC(C=Cc1ccccc1)=NNS(=O)(=O)c1ccc([N+](=O)[O-])cc1`, the inhibition was 58.3% (active). `CCOc1cc(/C=C(/C#N)c2ccc(Cl)cc2)cc(Cl)c1OCC(=O)O` was tested, and the inhibition was 53.1% (active). In the case of `CCN(CCO)C(=S)Nc1cc(C(=O)OC)ccc1C(=O)OC`, the inhibition was -10.4% (inactive). For `Cc1ccccc1-c1nc(NC(C)C)nc2cc(-c3ccccc3)sc12`, the inhibition was 13% (inactive). For `CC(C)c1ccc(C(=O)OC2CCOC2=O)cc1` (centres undefined), the inhibition was -2.3% (inactive). In the case of `COC(=O)[C@@H]1CC(O)CN1C(=O)C12CC3CC(CC(C3)C1)C2` (some centres undefined), the inhibition was -6.7% (inactive). With `Oc1c(Br)cc(/C=N/NC(=S)NCC2CCCO2)cc1Br` (centres undefined) the inhibition was -3.3% (inactive). `Cc1cc(C)c2nc(-c3cccnc3)cc(C(=O)Nc3ccc(S(=O)(=O)Nc4onc(C)c4C)cc3)c2c1` was tested, and the inhibition was -0.1% (inactive). With `O=C(Cc1ccccc1)NNS(=O)(=O)c1ccc([N+](=O)[O-])cc1` the inhibition was 11.1% (inactive). `O=C(c1ccco1)N1CCN=C1SCc1cccc(Cl)c1` was tested, and the inhibition was 5.3% (inactive).
